# Experimental data published in PubChem BioAssay AID1851 (National Center for Advancing Translational Sciences (NCATS), 2009).
# The whole screen tested about 16,000 compounds, of which about 5,100 (32%) were called active. Inconclusive results (about 25%) are left out. Calls come from the whole dose curve; as a rule, active = well fitted curve in the direction sought with a large enough effect; inconclusive = small, poorly fitted or top-dose-only effect, or effect the other way; inactive = no such curve, though single readings can be large or run the other way. The list shows a part of the results.
# Biological target: Cytochrome P450 3A4 (Homo sapiens) (UniProt P08684)
# Sequence (P08684 whole entry, looked up): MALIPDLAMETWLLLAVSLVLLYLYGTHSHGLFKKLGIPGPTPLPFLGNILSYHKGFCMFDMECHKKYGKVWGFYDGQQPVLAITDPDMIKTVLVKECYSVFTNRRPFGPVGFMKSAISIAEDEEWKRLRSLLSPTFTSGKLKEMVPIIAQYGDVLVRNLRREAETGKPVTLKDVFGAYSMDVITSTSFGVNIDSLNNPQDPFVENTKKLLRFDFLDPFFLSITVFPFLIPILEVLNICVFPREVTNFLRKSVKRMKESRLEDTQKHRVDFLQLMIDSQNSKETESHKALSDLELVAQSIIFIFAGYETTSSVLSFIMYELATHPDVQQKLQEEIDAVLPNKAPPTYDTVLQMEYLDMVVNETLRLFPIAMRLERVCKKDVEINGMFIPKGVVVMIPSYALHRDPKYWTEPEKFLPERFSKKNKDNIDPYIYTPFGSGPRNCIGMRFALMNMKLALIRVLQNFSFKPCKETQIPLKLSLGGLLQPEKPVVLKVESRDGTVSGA
# Test: Cytochrome panel assay with activity outcomes
# Settings: recombinant CYP, pro-luciferin dealkylation, luminescence, p450-cyp3a4; series mostly up to 57.1 µM
# % is set by controls: 0 for no effect and ±100 for the full control effect.
SMILES,AC50,"activity, negative = inhibition"
O=C(C1CCN(S(=O)(=O)c2cccc3nsnc23)CC1)N1CCn2c1nc1ccccc12,14.1 µM (active),–
Cc1ccccc1S(=O)(=O)O[C@@H]1NS(=O)(=O)c2ccccc21,–,-3.69% [at 11.4 µM] (inactive)
C#CCOC(=O)Nc1ccc(=O)n(Cc2c(Cl)cccc2Cl)c1,inactive,–
CCOc1ccc(-c2nnc3n2N=C(c2ccc(OC)cc2)CS3)cc1,15.8 µM (active),–
c1ccc(Cn2c(CN3CCCC3)nc3ccccc32)cc1,–,-12.3% [at 2.29 µM] (inactive)
CN(C)c1ccc(-c2ccc3ncnc(NCc4ccccc4)c3c2)cc1,2.51 µM (active),–
COc1c(/C=N/Nc2ccc([N+](=O)[O-])cc2[N+](=O)[O-])c(C)nn1-c1ccccc1,inactive,–
CCOC(=O)CCN1C(=O)[C@H]2[C@H]3[C@H](O)[C@H](O)C/C(=N/O[C@@H]4O[C@@H](COC(C)=O)[C@@H](OC(C)=O)[C@@H](OC(C)=O)[C@H]4OC(C)=O)[C@H]3CC[C@@H]2C1=O,–,-10.4% [at 11.4 µM] (inactive)
Cc1snc(SCC(=O)N/N=C(\N)COc2cccc(C(F)(F)F)c2)c1C#N,3.16 µM (active),–
Cc1cc(C2CCCCC2)n(O)c(=O)c1,inactive,–
O=C(CCc1ccc(S(=O)(=O)NC2CCCCC2)cc1)N(Cc1ccccc1)Cc1ccccc1,3.16 µM (active),–
O=C(CSc1nnc(Cn2nnc3ccccc32)o1)Nc1cccc(Cl)c1,8.91 µM (active),–
O=C(NCCc1ccccn1)c1cc(C(=O)C2CCCCC2)c[nH]1,10 µM (active),–
N[C@H](C(=O)O)C1[C@H](C(=O)O)[C@H]1C(=O)O (stereo partly drawn),inactive,–
CO[C@H]1COC(=O)CCC[C@H](C)[C@@H](OC)COC(=O)C/C=C\[C@@H]1C,–,-19.5% [at 11.4 µM] (inactive)
CCN1C(=O)[C@H]2[C@H]3[C@H](O)[C@H](O)C/C(=N/O[C@@H](C)c4cc(-c5c(C)cc(C)cc5C)no4)[C@@H]3CC[C@@H]2C1=O,3.98 µM (active),–
CCCCCCOC(=O)C(C#N)c1nc2ccccc2nc1N1CCN(CC)CC1 (stereo not drawn),28.2 µM (active),–
CCNc1nc(Oc2c(Cl)cccc2Cl)cc(C(F)(F)F)n1,inactive,–
CN(NC(=O)NN)c1ncc(C(F)(F)F)cc1Cl,14.1 µM (active),–
Cc1ccc(NC(=O)C2(NC(=O)c3cccc(N4C(=O)CSC4c4ccccc4)c3)CCCCC2)cc1 (stereo not drawn),2.82 µM (active),–

SMILES,AC50,"activity, negative = inhibition"
CC1CCN(C(=S)c2ccc(O)cc2)CC1,–,11.7% [at 2.29 µM] (inactive)
COc1cccc(CN2C(=O)N(C(C)C)C(N(O)C(=O)NC(C)C)C2(C)C)c1OC (stereo not drawn),–,-12.5% [at 2.29 µM] (inactive)
CN(C)CCCNc1ncnc2nc[nH]c12,–,-8.34% [at 11.4 µM] (inactive)
COc1cnc(SCc2ccc(Cl)cc2)nc1Cl,inactive,–
CCOc1ccc(N(C(C)C(=O)N/N=C(\C)c2cccc(NC(=O)c3ccccc3)c2)S(C)(=O)=O)cc1 (stereo not drawn),–,-20.9% [at 2.29 µM] (inactive)
O=S(=O)(N/N=C/c1ccc2c(c1)OCCO2)c1ccc(Cl)cc1,14.1 µM (active),–
COc1ccc(-n2c(=O)[nH]cc(C(=O)Nc3ccc4c(c3)OCCO4)c2=O)cc1,14.1 µM (active),–
CCOc1cc(CNCCO)cc(Br)c1OCc1ccccc1Cl,2 µM (active),–
CC(NC(=O)CSc1nc(=O)cc(N)n1CCc1ccccc1)c1ccccc1 (stereo not drawn),0.178 µM (active),–
CCCc1cc(C(=O)Cc2nc3ccccc3s2)c(O)cc1O,12.6 µM (active),–
CCOC(=O)CSc1nc(-c2ccccc2)nc2ccccc12,inactive,–
CC(=O)N[C@@H](CC(=O)O)C(=O)O,inactive,–
CN(C)S(=O)(=O)Oc1ccccc1C(=O)Nc1cccc(C(F)(F)F)c1,11.2 µM (active),–
Cc1ccc(-n2ncc3c2ncn2nc(-c4ccco4)nc32)c(C)c1,inactive,–
CCN(CC)c1ccc2c(Cl)cc(=O)oc2c1,25.1 µM (active),–
CC(C)NC(=O)COC(=O)c1cc(=O)[nH]c2ccccc12,–,1.83% [at 2.29 µM] (inactive)
O=C(c1ccccc1)N1CCSC1=S,inactive,–
CC(C)(Oc1ccc([C@@H]2CC2(Cl)Cl)cc1)C(=O)O,inactive,–
O=C(O)CNC(=O)c1ccccc1O,–,-5.63% [at 11.4 µM] (inactive)
O=C(c1ccco1)N1CCC2(CCCN(C(c3ccccc3)c3ccccc3)C2)CC1,12.6 µM (active),–

SMILES,AC50,"activity, negative = inhibition"
O=C(CNC(=O)c1ccccn1)N/N=C/c1ccccc1,–,-5.67% [at 2.29 µM] (inactive)
NS(=O)(=O)c1cc(C(=O)O)c(O)c2ccccc12,–,-3.6% [at 11.4 µM] (inactive)
CC(C)C(=O)NCCCc1ccccc1,–,2.86% [at 11.4 µM] (inactive)
COCCn1c(=O)c(CCc2ccccc2)nc2cnc(OC)nc21,12.6 µM (active),–
Cc1nc2cnc(N3CCN(C)CC3)nc2n(C)c1=O,inactive,–
COc1cccc(-c2cc(C(F)(F)F)nc(N3CCN(c4ccccc4)CC3)n2)c1,inactive,–
COC(=O)N1CCC2(CCN(C(=O)NC(C)C)CC2)CC1,inactive,–
CCc1cccc2nc3c(c([Si](C)(C)C)c12)Cn1c-3cccc1=O,12.6 µM (active),–
O=C(O)/C(Cc1ccc([N+](=O)[O-])cc1)=N/O,–,-11.6% [at 11.4 µM] (inactive)
O=S(=O)(C[C@H](O)C(Cl)(Cl)Cl)NNc1ccccc1,–,-15.6% [at 11.4 µM] (inactive)
O=C(CN(CC1CCCO1)C(=O)CNS(=O)(=O)c1ccc(Cl)cc1)NCCc1ccccc1 (stereo not drawn),11.2 µM (active),–
CCCc1nnc(NC(=O)Cn2cnc3ccccc3c2=O)s1,inactive,–
Cn1ncc2c(NCCc3ccccc3)nc(Cl)nc21,2 µM (active),–
Cc1ccc(S(=O)(=O)c2nc(S(=O)(=O)c3ccc(C)cc3)c(NCc3ccco3)s2)cc1,3.55 µM (active),–
Cc1[nH]c2ccccc2c1-c1cc(-c2cc(-c3c(C)[nH]c4ccccc34)on2)no1,–,-5.38% [at 11.4 µM] (inactive)
O=c1cc(CO)oc(CN2CCCC2)c1O,inactive,–
O=c1c(CCc2ccccc2)nc2cnc(Oc3cccc(Cl)c3)nc2n1C[C@H]1CCCO1,0.501 µM (active),–
c1ccc([P+](CC[P+](c2ccccc2)(c2ccccc2)c2ccccc2)(c2ccccc2)c2ccccc2)cc1,–,1.54% [at 11.4 µM] (inactive)
